Screening results: PubChem, several laboratories
This is a sample that favours compounds with a hit; in the whole collection about 7.2% have one here.
SUMO Mot1 rescue – blocks SUMOylation pathway, rescuing yeast Mot1-301 growth; S. cerevisiae Mot1-301 growth rescue, ATP luminescence, 38.5C; percent above DMSO median, 100 means doubled; growth rescue, % at 18.8 µM; 320,000 compounds, 1% hits;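 active = every valid replicate shows activation above 250% relative to neutral control wells; inactive = the rest, any valid replicate at or below 250%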;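 note: OY570 slx delta 5 strain wells were the positive control but not used for scaling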
Efflux pump mplx – antifungal efflux pump inhibition, Nile Red retention; S. cerevisiae Candida pump triplex; inhibition, % at 10 µM; 330,000 compounds, 0.44% hits; AID 485275;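 active = plate passing quality check with inhibition over a set limit, or well fluorescence over plate mean plus 4 SD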;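 note: Nile Red retained in pooled yeast measured as flow cytometry median fluorescence; 0% = buffer negative control and 100% = Enniatin B positive control; higher means more Nile Red kept so more efflux inhibition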
ALR H2O2 inh – blocks human ALR sulfhydryl oxidase activity. P55789. purified ALR, DTT oxidation, H2O2 HRP-luminol luminescence. inhibition, % (no concentration beside the values). 290,000 compounds, 3.8% hits. AID 485317;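 active = mean replicate inhibition above about 79%, with every replicate also reaching it, limit read from the data; inconclusive = only one of the two criteria met; inactive = mean below limit and not every replicate reaching it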
Target sequence (P55789 whole entry, looked up): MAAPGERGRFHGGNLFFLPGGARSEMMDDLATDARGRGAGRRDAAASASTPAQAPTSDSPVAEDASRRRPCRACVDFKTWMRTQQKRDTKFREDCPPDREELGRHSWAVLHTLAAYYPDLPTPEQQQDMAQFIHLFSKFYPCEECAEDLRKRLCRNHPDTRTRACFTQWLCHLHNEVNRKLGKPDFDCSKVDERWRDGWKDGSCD
A1 inh – inhibitors of the anti-apoptotic protein A1, read as caspase activation | caspase activation, % (no concentration beside the values) | AID 2462 | 330,000 compounds, 0.066% hits | MEF A1-2A-BIM cells, Caspase-Glo 3/7 luminescence, 3 h; percent of clofoctol response, vehicle zero;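 active = over half of replicate activation scores above 10%, or exactly half above 10 with the replicate mean above 10; inconclusive = replicate mean below 10 yet half the replicates above 10; inactive = over half of replicates below 10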
VLA-4 inh – inhibition in a human VLA-4 binding assay; 330,000 compounds, 0.2% hits; VLA-4 expressing cells, ligand binding flow cytometry; inhibition, % (about 7 µM as worked out from the volumes in the protocol); AID 2557; P13612; in the data active = inhibition above about 50%
AHR act – activates the human aryl hydrocarbon receptor | P35869 | AHR-responsive luciferase reporter cells, luminescence | activation, % at 5 µM | 320,000 compounds, 2.5% hits | AID 2796; in the data active = activation above about 47%;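 note: 0% = vehicle wells and 100% = reference agonist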
* hit, by the source's call; i = inactive; ? = inconclusive; / = no result given.

SMILES	SUMO Mot1 rescue	Efflux pump mplx	ALR H2O2 inh	A1 inh	VLA-4 inh	AHR act
S=C(NCCCc1ccccc1)Nc1ccccc1	1	0	19	-2	2	/
CCN1CCCC(OC(=O)c2cc(-c3ccc(C)cc3)nc3ccccc23)C1 (stereo not drawn)	7	0	-7	0	-6	-11
Clc1nc2c(ccc3ccccc32)[nH]1	-3	0	/	-1	12	12
CC1CCCN(C(=O)COC(=O)C2CCN(S(=O)(=O)c3c(Cl)cccc3Cl)CC2)C1 (stereo not drawn)	-16	0	-11	0	6	-2
Nc1ccc(-c2cc3ccccc3oc2=O)cc1	23	0	40	-3	-8	-5
Nc1ccc(NC(=O)Nc2ccc(N)cc2)cc1	-9	0	99*	1	11	/
O=c1[nH]cnc2nc(-c3ccccc3)c(-c3ccccc3)nc12	-2	0	-1	0	-14	6
NC(=O)c1c(NC(=O)c2ccc(N3C(=O)CCC3=O)cc2)sc2c1CCCC2	4	0	93*	-1	-12	1
COc1ccccc1NC(=O)Nc1ccc2c(c1)CCC2	-1	0	4	-4	-5	15
O=C(Cn1cnc2ccccc2c1=O)NCCC(=O)N1CCN(c2ccccc2)CC1	74	0	96*	1	4	-1
Cn1cccc1/C=N/N1CCN(Cc2ccccc2Cl)CC1	-13	0	59	0	0	-3
Cc1nc2nc(-c3cccs3)[nH]c2cc1Br	-19	0	-6	-7	16	58*
C/C(=N\NC(=O)COc1cc(C)cc(C)c1)c1ccc(N2CCOCC2)cc1	20	0	/	-1	-12	5
CN(NC(=O)c1ccco1)c1nc2ccccc2nc1C(F)(F)F	81	0	-14	0	13	-1
NC(=O)[C@H]1CC2(CC(c3cccc(NC(=O)CC(c4ccccc4)c4ccccc4)c3)=NO2)CN1C(=O)CC(c1ccccc1)c1ccccc1 (stereo partly drawn)	355*	0	8	0	13	7
COc1ccccc1CCC(=O)OCC(=O)NC1CCCCC1	4	0	-2	2	24	-2
S=c1[nH]nc(-c2ccncc2)n1/N=C/C=C/c1ccccc1	9	0	92*	0	0	5
CCCOc1ccc(CSCCNC(=S)Nc2ccccc2)cc1	-18	0	-1	0	2	90*
CCCc1c(C(=O)NNc2ccccc2OC)cnn1-c1ccccc1	1	0	88*	-2	-2	-2
COc1ccc(N2C(=NC(=O)CCC3CCCC3)SC3CS(=O)(=O)CC32)cc1 (stereo not drawn)	-7	0	-3	2	-1	-1
N#Cc1c(NC(=O)C(=O)NCCCN2CCOCC2)sc2c1CCCC2	-14	0	96*	1	3	8
COc1ccc(CNC(=O)COC(=O)c2cc3ccccc3cc2O)cc1OC	152	1	/	-1	7	14
Cc1cccc(/C=N/NC(=O)c2ccc(NC(=O)c3ccc(Cl)cc3)cc2)n1	-4	0	0	1	1	2
CN1CCN(CCC(=O)N2c3ccccc3Sc3ccc(C(F)(F)F)cc32)CC1	9	0	21	0	48	0
CN1CCN(c2ccccc2NC(=O)c2cccc([N+](=O)[O-])c2)CC1	14	0	/	1	29	21
SMILES	SUMO Mot1 rescue	Efflux pump mplx	ALR H2O2 inh	A1 inh	VLA-4 inh	AHR act
COc1cccc(/C=C2\N=C3CCCCCN3C2=O)c1	/	0	4	0	-1	8
CCC1(C(=O)O)NC(c2cc(OC)ccc2O)C2C(=O)N(Cc3ccccc3)C(=O)C21 (stereo not drawn)	20	0	87*	1	33	0
COc1ccc(NC(=S)N2CCN(c3ccccc3)CC2)c(OC)c1	67	0	48	0	2	-1
O=C(CCCSc1nc2ccccc2s1)NCc1ccc2c(c1)OCO2	7	-1	/	0	21	50*
Cc1ccc(C(=O)Nc2ccc(C(=O)N/N=C/c3c[nH]c4ccccc34)cc2)cc1	8	0	-3	0	10	21
N#Cc1nc(-c2ccccc2F)oc1NCCN1CCOCC1	2	0	96*	0	-21	1
COc1ccc(-c2cc3cc(OC)c(OC)cc3cn2)cc1	284	0	-8	-5	-1	65*
COC(=O)C1(C)NCCc2c1[nH]c1ccccc21 (stereo not drawn)	6	0	4	1	13	0
CN(C)C(CNC(=O)CN1C(=O)NC2(CCc3ccccc32)C1=O)c1ccco1 (stereo not drawn)	i	0	100*	-1	21	-3
Cc1ccc(-c2csc3nc(C)n(N)c(=O)c23)o1	-16	0	4	-2	-1	55*
CCCCc1c(O)nc(SCC(=O)c2ccccc2)n(-c2ccccc2)c1=O	-4	0	4	0	-1	6
CC(C(=O)Nc1ccc(S(N)(=O)=O)cc1)N1CCc2ccccc21 (stereo not drawn)	41	0	99*	1	-13	13
COC(=O)c1ccc(C(=O)OCCCc2nc3ccc(N)cc3[nH]2)cc1	-17	0	90*	-1	3	0
CCCn1c(SCC(=O)c2ccc3c(c2)NC(=O)CO3)nc2ccccc21	366	0	99*	0	3	3
Cc1ccc(N2CCN(S(=O)(=O)c3ccc4c(c3)n(C)c(=O)c(=O)n4C)CC2C)cc1 (stereo not drawn)	36	0	-6	0	-2	-1
CCOC(=O)c1ccc(N2C(=O)CC(Sc3nnc(C)s3)C2=O)cc1 (stereo not drawn)	37	0	91*	0	17	-2
COc1ccc(N2CCN(C(CNC(=O)C(=O)NCCCn3ccnc3)c3cccnc3)CC2)cc1 (stereo not drawn)	-7	0	90*	0	8	-1
C=CC[n+]1c(-c2ccc(Cl)cc2Cl)csc1Nc1c(C)n(C)n(-c2ccccc2)c1=O	-21	0	94*	0	-17	5
O=C1CC(SC(=Nc2ccccc2)Nc2ccccc2)C(=O)N1c1ccc(Cl)cc1 (stereo not drawn)	-7	0	0	0	26	3
COCCOc1ccc(C(F)(F)F)cc1NC(=O)COC(=O)c1ccc(N2CCCC2=O)cc1	9	0	-5	0	-11	2
Cc1ccc(C2CC(c3ccccc3)=NN2C(=O)CSc2nnc(-c3ccncc3)n2C)o1 (stereo not drawn)	-17	0	-1	0	1	7
O=C1c2ccccc2C(Nc2ccc3c(c2)OCCO3)N1Cc1ccc2c(c1)OCO2 (stereo not drawn)	-7	0	98*	0	41	5
CCCc1c(C(=O)Nc2ccc(OC)cc2)cnn1-c1ccccc1	5	0	9	2	1	73*
CC1CN(S(=O)(=O)c2cc(C(=O)NCCC3=CCCCC3)ccc2Cl)CC(C)O1 (stereo not drawn)	-4	0	-9	1	8	5
Cc1ccc(-c2nc(CSCC(=O)N3CCCC3)c(C)o2)cc1	11	0	99*	0	-1	-5
Cc1nc2ccc(Br)cn2c1NC(C)(C)C	2	0	95*	2	7	-1
CC(=O)Nc1ccc(NC(=O)/C=C/c2cccc(C(F)(F)F)c2)cc1	20	0	-3	0	-1	7
